# Measured values reported in PubChem BioAssay (NCI).
# The panel holds about 83,000 compounds, 20% with a hit somewhere; the sample as a whole holds those more often.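 Single-concentration screen, 48 h exposure, 96-well plates. Endpoint: percent growth. Below 10 = active.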 Values without a mark were called inactive. Active and inactive are the calls of the source.
# Tested on: MDA-MB-468 breast
# Test: NCI-60 one-dose screen, 48 h (100 = growth as untreated, 0 = no growth, -100 = all killed)
# Conditions: 10 µM unless noted
row,SMILES,growth
1,CCN(CC)CCOC(=O)c1ccc(N=Nc2ccc(O)c(OC)c2)cc1,94%
2,CCCCCCCCCCCC1=NC(C)(C)CN1C(C)C,-1.36% (active)
3,COc1cc(-c2ccc(NC(=O)CC(C)=O)c(OC)c2)ccc1NC(=O)CC(C)=O,109%
4,CC[C@]12C=CCN3CC[C@@]4(c5cc(NC(=O)COc6cc(O)c7c(=O)cc(-c8ccccc8)oc7c6)c(OC)cc5N(C)[C@H]4[C@@](O)(C(=O)OC)[C@@H]1OC(C)=O)[C@@H]32,-74.6% (active)
5,CCOc1ccc(Br)cc1/C=C(\C#N)c1ccc([N+](=O)[O-])cc1,51.7%
6,COc1ccc(COc2ccc(/C=C3\C(=O)Nc4ccccc43)cc2OC)cc1,100%
7,C=C(C)[C@@H]1CC[C@]2(CN)CC[C@]3(C)[C@H](CC[C@@H]4[C@@](C)(CCCN)[C@H](C(=C)C)CC[C@]43C)[C@@H]12,84.7%
8,COc1ccc(C/C(C)=C(/c2ccc(OCCN(C)C)cc2)c2ccc(OC(=O)NCc3ccccc3)cc2)cc1,67.6%
9,COc1cc(/C=C/C(=O)c2ccc(NC(=O)CSc3nnc(-c4ccc(-c5nc6ccc(Cl)cc6[nH]5)cc4)o3)cc2)cc(OC)c1OC,103%
10,CS(=O)c1cccc(-c2ccc3nc(N)n(-c4ccc(C(F)(F)F)cc4)c(=O)c3c2)c1 (stereo not given),84.4%
11,O=C(CCCCCCSc1nc(-c2ccccc2)cc(-c2ccc(Cl)cc2)n1)NO,4.78% (active)
12,O=C(/C=C/c1cccc(Br)c1)c1cccc(OCCCCOc2cccc(C(=O)/C=C/c3cccc(Br)c3)c2)c1,102%
13,NC1=C(c2nn[nH]n2)C(c2ccccc2Cl)c2ccc3ccccc3c2O1 (stereo not given),55.3%
14,O=S(=O)(Nc1ccc(-c2nc(-c3cccc(O)c3)c(-c3ccnc(Br)c3)[nH]2)cc1)c1ccccc1,-3.6% (active)
15,NCCCNc1nc2ccccc2c2c(=O)c3cc(Cl)ccc3sc12,-19.1% (active)
16,NC(=O)c1c(NC(=O)/C=C/c2cccs2)sc2c1CCC(=O)C2,37.2%
17,COc1ccc(-c2cc(-c3cc(OC)ccc3OC)nc(N)c2C#N)cc1,70.2%
18,Nc1c(C(=O)Nc2ccncc2)sc2nc3c(cc12)C(O)CCC3 (stereo not given),88.5%
19,COc1ccc(-n2nc(C(=O)Nc3ccc(F)cc3)nc2-c2cc(OC)c(OC)c(OC)c2)cc1,91.9%
20,COc1c(B(O)O)cc(C)cc1-c1nc2ccc3[nH]ncc3c2c2c1CCCC2,28.2%

row,SMILES,growth
1,C=C[C@@H]1C[C@H](O)Cc2c(C)cc(C)cc2N1,91.9%
2,O=C1c2cc([N+](=O)[O-])ccc2-c2cc(Cl)c(NC(=O)C(F)(F)F)cc21,-17.9% (active)
3,Clc1ccc(C2CC(c3cccc(Nc4ccncc4)c3)=NN2c2ccc(Cl)cc2)cc1 (stereo not given),-35.3% (active)
4,CCCCC[C@H](O)C/C=C1/C(=O)C=C[C@@H]1C/C=C\CCCC(=O)O,67.4%
5,C=COC(=O)CCOCC(CC)CCCC (stereo not given),104%
6,CCN1C(=O)N(CC)C2NC(SC)=NC21 (stereo not given),103%
7,N#C/C(C(=O)c1ccccc1)=C1/C(=O)Nc2ccc(F)cc21,106%
8,O=C(Nc1ccccc1)OCCc1ccccc1,99.2%
9,CC(=O)NNC(=O)c1sc(NC(C)=O)nc1C,104%
10,CCCCN(CCCC)c1ccc(C(=NC(C)CCCN(CC)CC)c2ccc(N(C)C)cc2)cc1 (stereo not given),-85.8% (active)
11,CN1CCN(c2nc(-c3csc(-c4cccs4)n3)cc3ccccc23)CC1,20.3%
12,O=C1CCC(NC(=S)Nc2ccccc2)N1 (stereo not given),112%
13,CCN(CC)CCCC(Nc1c2ccc(Cl)cc2nc2ccc(OC)cc12)c1ccncc1 (stereo not given),88.5%
14,OCc1cccc2ccccc12,124%
15,COc1cc2oc(-c3cccc(C(=O)N[C@@H](CC(C)C)C(=O)OC(C)(C)C)c3)cc(=O)c2c(OC)c1OC,85.6%
16,O=C(CCc1nnc2sc(-c3ccc(Cl)cc3Cl)nn12)c1nc2ccccc2[nH]1,-56.2% (active)
17,Cn1c2ccc(Br)cc2c2c3c(c4c5cc(F)ccc5oc4c21)C(=O)N(O)C3=O,108%
18,COC(=O)c1[nH]nc2c1C1(C(=O)c3cccc4cccc1c34)C(C#N)=C(N)O2 (stereo not given),86.3%
19,c1ccc2c(NCCCN3CCOCC3)c3oc4ccccc4c3nc2c1,-53.6% (active)
20,CC(=O)CC/C=C(\C)[C@H](O)[C@H](C)C(=O)O[C@H]1C[C@H](C)C=C2C=C[C@@]3(C)O[C@@H](O)CC(=O)[C@]3(C)[C@H]21,-65.4% (active)
